This is a sample that favours compounds with a hit; in the whole collection about 3.1% have one here.
FadD28 binding – inhibitors of FadD28 bisubstrate probe binding, primary screen, biochemical, fluorescence polarization, single point; Mycobacterium tuberculosis FadD28 fatty-acid-AMP ligase; 360,000 tested, 0.22% active; inhibition, % at 12.5 µM; AID 588549, 2011; in the data active = inhibition above about 8.5%, passing the limit was not always enough
3CLpro inhibitor – SARS-CoV 3CLpro protease inhibitors, primary screen, biochemical, quenched FRET; recombinant SARS-CoV 3CLpro, quenched FRET peptide cleavage; inhibition, % at 6 µM; 290,000 tested, 0.14% active; AID 1706, 2009; in the data active = inhibition above about 12%
Mtb BioA inh – M. tuberculosis BioA enzyme inhibitors, primary screen, biochemical, plate reader, single point, HTS; purified M. tuberculosis BioA enzyme; inhibition, % at 9.99 µM; 360,000 tested, 0.096% active; AID 602481, 2012; in the data active = inhibition above about 40%
GDH-TPI counter-1 – GDH-TPI coupling enzyme inhibitors, primary screen, artefact control for M. tuberculosis FBA inhibitor project, biochemical, absorbance, full deck; GDH-TPI coupled enzyme counterscreen, NADH absorbance; inhibition, % at 4.8 µM; 360,000 tested, 1.2% active; in the data active = inhibition above about 30%;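 also: 0% = DMSO wells and 100% = wells lacking the enzyme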
FBA Mtb inh – Mtb FBA enzyme inhibitors, primary screen, biochemical, fluorescence, strain H37Rv. inhibition, % at 1 µM. purified M. tuberculosis FBA, fluorescence read-out. Fructose-bisphosphate aldolase (Mycobacterium tuberculosis (strain ATCC 25618 / H37Rv)), …. 360,000 tested, 2.3% active;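 also: 0% = vehicle and 100% = reference inhibitor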
Target sequence (P9WQA3 whole entry, looked up): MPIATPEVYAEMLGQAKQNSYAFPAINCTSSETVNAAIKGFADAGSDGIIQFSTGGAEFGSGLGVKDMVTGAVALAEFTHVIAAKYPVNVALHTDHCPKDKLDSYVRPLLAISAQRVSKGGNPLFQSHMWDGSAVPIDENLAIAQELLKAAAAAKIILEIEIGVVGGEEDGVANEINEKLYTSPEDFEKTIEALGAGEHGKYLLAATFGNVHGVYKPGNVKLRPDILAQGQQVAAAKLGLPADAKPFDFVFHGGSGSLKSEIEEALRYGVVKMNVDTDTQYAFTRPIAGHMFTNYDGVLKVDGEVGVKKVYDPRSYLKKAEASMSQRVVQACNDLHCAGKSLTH
Mtb FBA confirm – M. tuberculosis aldolase blockers, biochemical, fluorescence, strain H37Rv, confirmation; purified M. tuberculosis FBA, fluorescence read-out; 5,600 tested, 78% active; inhibition, % at 1 µM; AID 651616, 2012; shares compounds with FBA Mtb inh;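 also: 0% = vehicle wells and 100% = reference inhibitor wells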
GDH-TPI counter-2 – GDH-TPI coupling enzyme inhibitors, artefact control for M. tuberculosis FBA inhibitor project, biochemical, fluorescence, high throughput | shares compounds with FBA Mtb inh | GDH-TPI coupled enzyme counterscreen | inhibition, % at 1 µM | 5,600 tested, 81% active | AID 652141, 2013; in the data active = inhibition above about 10%
An asterisk follows results filed as active; u = inconclusive; x = not tested or not shown; + = active, no number. Rule as the data show it, unless noted: active = inhibition above about 27%; inactive = the rest.

SMILES | FadD28 binding | 3CLpro inhibitor | Mtb BioA inh | GDH-TPI counter-1 | FBA Mtb inh | Mtb FBA confirm | GDH-TPI counter-2
O=c1[nH]c2c(=O)[nH]cnc2nc1-c1ccccc1 | -1.6 | x | x | 3.4 | 74.0* | 55.7* | 42.2*
C[C@H](CO)N1C[C@H](C)[C@H](CN(C)Cc2ccccc2)Oc2c(NS(C)(=O)=O)cccc2C1=O | x | x | 2.5 | x | x | x | x
CCN(CC)c1ccc(-c2c(C#N)c(N)nc(OC)c2C#N)cc1 | -0.4 | 3.3 | -3.2 | 17.9 | 55.3* | 34.2* | 24.7*
CCOC(=O)c1c(-c2ccc(F)cc2)cn2ccccc12 | -2.0 | 1.7 | -2.6 | 23.4 | 98.7* | 139.1* | 100.4*
N/C(=N\OC(=O)c1ccoc1)c1ccc(Br)cc1 | -3.8 | 0.9 | 0.8 | -3.0 | 38.4* | 154.7* | 150.2*
Cc1cc(C)c2cc(C#N)c(NCCCNC(=O)c3cccnc3)nc2c1 | -0.7 | x | x | 9.9 | 46.7* | 31.8* | 30.2*
O=C1C=CC(=O)N1c1ccc(-c2nc3ccccc3o2)cc1 | -3.7 | x | 0.2 | 20.0 | 65.2* | -2.9 | -5.2
COC(=O)c1cc(C#N)c(N2CC(C)OC(C)C2)nc1C (stereo not given) | -0.8 | -0.6 | 1.9 | 4.8 | 35.0* | 65.2* | 44.0*
CC1CC(C)CN(C(=O)Cn2c(SCC(=O)N3CCc4ccccc4C3)nc3ccccc32)C1 (stereo not given) | -0.5 | 0.5 | -0.3 | -2.6 | 48.1* | 68.7* | 48.6*
CCN(CC)c1ccc2nc3c4ccccc4c(=O)cc-3oc2c1 | x | 0.2 | x | x | x | x | x
COCCCNC(=S)N/N=C/c1cccc(OC)c1O | u | -0.3 | -0.2 | 3.8 | 5.1 | x | x
Cc1ccc(S(=O)(=O)N(C)C[C@@H]2Oc3ccc(NC(=O)C4CC4)cc3C(=O)N([C@@H](C)CO)C[C@H]2C)cc1 | x | x | 5.0 | x | x | x | x
CCCc1nc2oc3c(NCCCN(C)C)ncnc3c2c2c1CCCC2 | -8.6 | 0.2 | 6.6 | 10.0 | 61.2* | + | +
CCOC(=O)COc1ccccc1C1Nc2ccccc2C(=O)N1c1cccc(Cl)c1 (stereo not given) | -4.1 | -7.6 | x | 6.1 | 36.4* | + | +
CCOC(=O)COc1c(OC)cc(Cl)cc1C1Nc2ccccc2C(=O)N1c1ccc(F)cc1 (stereo not given) | 0.7 | 3.6 | -1.3 | 8.7 | 33.2* | 24.1 | 12.2*
O=S(=O)(c1ccccc1F)N1CCCCN2[C@@H](CO)[C@@H](c3ccc(-c4ccncc4)cc3)[C@@H]2C1 | x | x | -2.4 | x | x | x | x
CCCOP(=O)(OCCC)c1nc(-c2ccccc2)oc1NCc1ccccc1 | 0.4 | 3.1 | -1.2 | 12.4 | 57.0* | 0.6 | -1.1
CO[C@@H](CN(C)C(=O)c1cc(Cl)cc(Cl)c1)[C@@H](C)CN(C(=O)Nc1ccc(F)cc1)[C@@H](C)CO | x | x | -0.9 | x | x | x | x
O=C(O)CCNc1ccc(NCCC(=O)O)c2c1C(=O)c1ccccc1C2=O | 10.2* | 2.7 | x | 23.5 | 90.1* | 4.2 | 2.7
COc1ccc(C2CC(c3ccccc3)=NN2c2ccc(Cl)c(C(=O)O)c2)cc1 (stereo not given) | -0.1 | 11.7 | 2.5 | 7.0 | 85.9* | + | +
CCC1(c2ccccc2)NC(=O)N(CC(=O)Nc2ccc3c(c2)OCO3)C1=O (stereo not given) | -5.8 | 5.5 | -9.4 | -4.3 | -2.1 | x | x
COc1ccc(NC(=O)Nc2ccc3c(c2)C(=O)N([C@@H](C)CO)C[C@H](C)[C@H](CN(C)S(=O)(=O)c2ccccc2)O3)cc1 | x | x | 5.2 | x | x | x | x
Cc1c(C)n(C)c2ccc(C(=O)NCCCN3CCN(C)CC3)cc12 | 0.3 | -0.4 | -0.2 | 5.9 | 3.9 | x | x
COc1ccc(CN(C)C[C@@H]2OCCCC[C@H](C)Oc3ccc(NC(=O)Nc4ccc(F)cc4)cc3C(=O)N([C@@H](C)CO)C[C@H]2C)cc1 | x | x | -1.0 | x | x | x | x
C[C@@H]1CN([C@H](C)CO)C(=O)c2cccc(NS(=O)(=O)c3ccc(F)cc3)c2O[C@H]1CN(C)S(=O)(=O)c1ccc(Cl)cc1 | x | x | -3.7 | x | x | x | x
SMILES | FadD28 binding | 3CLpro inhibitor | Mtb BioA inh | GDH-TPI counter-1 | FBA Mtb inh | Mtb FBA confirm | GDH-TPI counter-2
Cc1ccc(C2NC(=O)c3ccccc3N2)c(C)c1 (stereo not given) | -2.0 | x | x | 6.0 | 61.8* | 79.8* | 60.8*
C[C@H](CO)N1C[C@H](C)[C@H](CN(C)C(=O)Nc2ccc(C(F)(F)F)cc2)Oc2ccc(NC(=O)Nc3ccc4c(c3)OCO4)cc2C1=O | x | x | -2.3 | x | x | x | x
COc1cccc(S(=O)(=O)N[C@H]2CC[C@H](CCn3cc(-c4ccc(F)cc4)nn3)O[C@H]2CO)c1 | x | x | 2.5 | x | x | x | x
O=c1oc2cc(OCc3c(F)c(F)c(F)c(F)c3F)ccc2cc1-c1ccccn1 | -1.4 | -0.5 | x | -0.7 | 3.8 | x | x
Cc1ccc(S(=O)(=O)N/N=C/c2ccccc2O)cc1[N+](=O)[O-] | -2.3 | -2.7 | x | -3.1 | -1.2 | x | x
CN=c1scc(C)n1/N=C/c1cc(Br)c(O)c(OC)c1 | -0.7 | -3.5 | 0.2 | 5.7 | 1.6 | x | x
CC(=O)Nc1ccc2c(O)cc(S(=O)(=O)O)cc2c1 | 2.5 | x | -0.5 | 11.2 | 2.4 | x | x
Cc1ccc(Cc2cnc(NC(=O)C3=NCCN3)s2)cc1 | x | -2.9 | x | x | x | x | x
CCCCCCSc1ccc(-c2nc3ccc(Cl)cn3c2NCCCC)cc1OC | -4.4 | x | -0.9 | -3.5 | 3.9 | x | x
COc1ccc(-c2ccc(C(=O)NCC(C)C)c3occc23)c(C)c1 | -14.8 | x | 0.1 | 9.7 | 57.7* | 166.4* | 132.1*
CNC[C@@H]1Oc2c(NC(=O)c3cnccn3)cccc2C(=O)N([C@H](C)CO)C[C@@H]1C | x | x | 2.4 | x | x | x | x
C/C=C/c1cnc2c(c1)C(=O)N([C@@H](C)CO)C[C@H](C)[C@@H](CN(C)C(=O)NC1CCCCC1)O2 | x | x | 0.1 | x | x | x | x
N#CC(C#N)=C1C=C2C=C(N3CCCCC3)CCC2CC1 (stereo not given) | x | -81.6 | x | x | x | x | x
CCN1CCN(c2nc3c(C)cccn3c(=O)c2/C=C(\C#N)C(=O)NCCOC)CC1 | 0.2 | 4.1 | -1.1 | 15.6 | 97.3* | 62.7* | 44.8*
COc1ccc(-c2nnc(-c3cccs3)o2)cc1OC | -0.4 | -1.6 | 0.9 | 21.1 | 55.0* | 63.1* | 53.2*
CCOc1cc(/C=N/NC(=O)c2ccc(NC(=O)C3CC3)cc2)ccc1O | -4.1 | -6.7 | -0.7 | 18.8 | -2.2 | x | x
O=C(O)c1cc(NN=Nc2cccc([N+](=O)[O-])c2)cc([N+](=O)[O-])c1 | 4.9 | 2.3 | 9.5 | 24.5 | -2.3 | x | x
COc1ccc(NC(=O)Nc2ccc3c(c2)CC(=O)N([C@@H](C)CO)C[C@@H](C)[C@H](CN(C)C)O3)cc1 | x | x | 4.0 | x | x | x | x
